Several values for one entry are separate records, joined by “and”; a condition that tells them apart may be missing. Equal entries are not always repeated. Some compounds were tested as several samples or in several runs, with calls that do not always agree. Activity calls are given as the source filed them. The calls were made as follows: active = hit-call score of the fitted dose curve at least 0.9, where 1 is the maximum; inactive = score below 0.9.
Key:
[1] = read-out: Tissue plasminogen activator (tPA), PLAT (gene 5327); experiment: BSK_BE3C_tPA: BioMAP Diversity Plus: BE3C Assay for Tissue plasminogen activator (tPA) Biomarker Activity (AID 2283041); details: primary human bronchial epithelial cells; actives raise or lower the signal
Procedure, shortened: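 Using human lung primary bronchial epithelial cells, tPA was measured by ELISA 24 h after dosing; data fitted relative to DMSO.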

[2] = read-out: Interleukin-8 (IL8), CXCL8 (gene 3576); experiment: BSK_CASM3C_IL8: BioMAP Diversity Plus: CASM3C Assay for Interleukin-8 (IL8) Biomarker Activity (AID 2283042); details: primary human coronary artery smooth muscle cells; actives raise or lower the signal;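 also: IL-8 protein level quantified by ELISA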
[3] = read-out: Human Leukocyte Antigen - DR isotype (HLADR), HLA-DRA (gene 3122); experiment: BSK_CASM3C_HLADR: BioMAP Diversity Plus: CASM3C Assay for Human Leukocyte Antigen - DR isotype (HLADR) Biomarker Activity (AID 2283043); details: primary human coronary artery smooth muscle cells; actives raise or lower the signal;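 also: cell-surface HLA-DR protein level quantified by ELISA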
[4] = read-out: Macrophage colony-stimulating factor (MCSF), CSF1 (gene 1435); experiment: BSK_CASM3C_MCSF: BioMAP Diversity Plus: CASM3C Assay for Macrophage colony-stimulating factor (MCSF) Biomarker Activity (AID 2283044); details: primary human coronary artery smooth muscle cells; actives raise or lower the signal;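 also: M-CSF protein amount quantified by ELISA after 24 h exposure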
[5] = read-out: Low-density lipoprotein receptor (LDLR), LDLR (gene 3949); experiment: BSK_CASM3C_LDLR: BioMAP Diversity Plus: CASM3C Assay for Low-density lipoprotein receptor (LDLR) Biomarker Activity (AID 2283045); details: primary human coronary artery smooth muscle cells; actives raise or lower the signal;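 also: LDLR protein level on the cell surface quantified by ELISA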
[6] = read-out: Monocyte Chemoattractant Protein-1 (MCP1), CCL2 (gene 6347); experiment: BSK_CASM3C_MCP1: BioMAP Diversity Plus: CASM3C Assay for Monocyte Chemoattractant Protein-1 (MCP1) Biomarker Activity (AID 2283046); details: primary human coronary artery smooth muscle cells; actives raise or lower the signal;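 also: MCP-1 level quantified by ELISA 24 h after dosing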
[7] = BSK_CASM3C_Proliferation: Cell Proliferation Assessment in the BioMAP Diversity Plus: CASM3C Assay (AID 2283047); details: primary human coronary artery smooth muscle cells;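 also: sulforhodamine B total protein stain as relative cell number at 560 nm; sub-confluent cells exposed 48 h before staining; fitted both ways against DMSO so gain or loss of cell number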
[8] = read-out: Monokine induced gamma interferon (MIG), CXCL9 (gene 4283); experiment: BSK_CASM3C_MIG: BioMAP Diversity Plus: CASM3C Assay for Monokine induced gamma interferon (MIG) Biomarker Activity (AID 2283048); details: primary human coronary artery smooth muscle cells; actives raise or lower the signal;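 also: MIG protein level measured by ELISA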
[9] = read-out: serum amyloid A (SAA), SAA1 (gene 6288); experiment: BSK_CASM3C_SAA: BioMAP Diversity Plus: CASM3C Assay for serum amyloid A (SAA) Biomarker Activity (AID 2283049); details: primary human coronary artery smooth muscle cells; actives raise or lower the signal;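 also: SAA protein level quantified by ELISA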
[10] = BSK_CASM3C_SRB: Viability Assessment in the BioMAP Diversity Plus: CASM3C Assay (AID 2283050); details: primary human coronary artery smooth muscle cells;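 also: total protein by SRB staining as cytotoxicity measure in parallel cultures; cells exposed to compound for 24 h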
[11] = read-out: Thrombomodulin, THBD (gene 7056); experiment: BSK_CASM3C_Thrombomodulin: BioMAP Diversity Plus: CASM3C Assay for Thrombomodulin Biomarker Activity (AID 2283051); details: primary human coronary artery smooth muscle cells; actives raise or lower the signal;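 also: thrombomodulin protein level measured by ELISA 24 h after dosing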
[12] = read-out: Tissue Factor, F3 (gene 2152); experiment: BSK_CASM3C_TissueFactor: BioMAP Diversity Plus: CASM3C Assay for Tissue Factor Biomarker Activity (AID 2283052); details: primary human coronary artery smooth muscle cells; actives raise or lower the signal;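 also: cell surface tissue factor protein level read by ELISA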
[13] = read-out: Urokinase-type plasminogen activator receptor (uPAR), PLAUR (gene 5329); experiment: BSK_CASM3C_uPAR: BioMAP Diversity Plus: CASM3C Assay for Urokinase-type plasminogen activator receptor (uPAR) Biomarker Activity (AID 2283054); details: primary human coronary artery smooth muscle cells; actives raise or lower the signal;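 also: cell-surface uPAR protein level quantified by ELISA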
[14] = read-out: Vascular cell adhesion molecule 1 (VCAM1), VCAM1 (gene 7412); experiment: BSK_CASM3C_VCAM1: BioMAP Diversity Plus: CASM3C Assay for Vascular cell adhesion molecule 1 (VCAM1) Biomarker Activity (AID 2283055); details: primary human coronary artery smooth muscle cells; actives raise or lower the signal;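 also: VCAM-1 protein level quantified by ELISA on the cells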
[15] = read-out: Collagen III, COL3A1 (gene 1281); experiment: BSK_hDFCGF_CollagenIII: BioMAP Diversity Plus: hDFCGF Assay for Collagen III Biomarker Activity (AID 2283056); details: primary human foreskin fibroblasts; actives raise or lower the signal
Procedure, shortened: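 ELISA read-out of collagen III from human skin fibroblast cultures sampled 24 h post-dosing. Values were derived by bidirectional fitting relative to the DMSO vehicle control.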

[16] = read-out: Epidermal growth factor receptor (EGFR), EGFR (gene 1956); experiment: BSK_hDFCGF_EGFR: BioMAP Diversity Plus: hDFCGF Assay for Epidermal growth factor receptor (EGFR) Biomarker Activity (AID 2283057); details: primary human foreskin fibroblasts; actives raise or lower the signal
Procedure, shortened: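 Cell-based multiplexed assay in primary human foreskin fibroblasts. EGFR is read by ELISA 24 h after treatment and compared with DMSO controls.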

[17] = read-out: Interleukin-8 (IL8), CXCL8 (gene 3576); experiment: BSK_hDFCGF_IL8: BioMAP Diversity Plus: hDFCGF Assay for Interleukin-8 (IL8) Biomarker Activity (AID 2283058); details: primary human foreskin fibroblasts; actives raise or lower the signal
Procedure, shortened: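 Cells used are human skin primary fibroblasts. Chemical is added, cultures run 24 h, then IL-8 is quantified by ELISA, and gain or loss versus DMSO control is fitted in both directions.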

[18] = BSK_hDFCGF_Proliferation: Cell Proliferation Assessment in the BioMAP Diversity Plus: hDFCGF Assay (AID 2283059); details: primary human foreskin fibroblasts;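 also: curves fitted for both rise and fall of signal versus DMSO baseline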
Procedure, shortened: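 This proliferation readout used SRB total-protein staining of human foreskin fibroblasts […], normalized to DMSO with bidirectional curve fitting.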

[19] = read-out: Macrophage colony-stimulating factor (MCSF), CSF1 (gene 1435); experiment: BSK_hDFCGF_MCSF: BioMAP Diversity Plus: hDFCGF Assay for Macrophage colony-stimulating factor (MCSF) Biomarker Activity (AID 2283060); details: primary human foreskin fibroblasts; actives raise or lower the signal
Procedure, shortened: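 Primary human foreskin fibroblasts dosed with chemical; 24 h later, M-CSF quantified by ELISA; curves fitted in both directions vs DMSO negative control.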

[20] = read-out: Interferon-gamma inducible Protein 10 (IP10), CXCL10 (gene 3627); experiment: BSK_hDFCGF_IP10: BioMAP Diversity Plus: hDFCGF Assay for Interferon-gamma inducible Protein 10 (IP10) Biomarker Activity (AID 2283053); details: primary human foreskin fibroblasts; actives raise or lower the signal
Procedure, shortened: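 Chemical-treated human skin fibroblasts (primary) were sampled at 24 h for IP-10 by ELISA. Both increases and decreases relative to DMSO were scored.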

Measured: AC50

CCN(CC)c1ccc(C=O)c(O)c1
inactive: [1] | [2] | [3] | [4] | [5] | [6] | [7] | [8] | [9] | [10] | [11] | [12] | [13] | [14] | [15] | [16] | [17] | [19]
active: [18] 30.4 µM

NC(=O)C(F)(F)C(F)(F)C(F)(F)C(F)(F)C(F)(F)C(F)(F)C(F)(F)F
inactive: [1] | [2] | [3] | [4] | [5] | [6] | [7] | [8] | [9] | [10] | [11] | [12] | [20] | [13] | [14] | [15] | [16] | [17] | [18] | [19]

COC(F)(C(F)F)C(F)(F)F (stereo unspecified)
inactive: [1] | [2] | [3] | [4] | [5] | [6] | [7] | [8] | [9] | [10] | [11] | [12] | [13] | [14] | [15] | [16] | [17] | [18] | [19]

NCC(F)(F)C(F)(F)C(F)(F)C(F)(F)C(F)(F)C(F)(F)C(F)(F)C(F)(F)F
inactive: [1] | [2] | [3] | [4] | [5] | [6] | [7] | [8] | [9] | [10] | [11] | [12] | [13] | [14] | [15] | [16] | [17] | [18] | [19]

CC(C)CCCC(C)CCO (stereo unspecified)
active: [1] 26 µM | [3] 32.2 µM | [4] 32.3 µM | [5] 32.1 µM | [6] 31.2 µM | [7] 30.9 µM | [8] 29.7 µM | [9] 29.6 µM | [10] 32.2 µM | [12] 29.9 µM | [13] 31.3 µM | [14] 31.9 µM | [18] 32.8 µM
inactive: [2] | [11] | [15] | [16] | [17] | [19]

CCN=C1C=CC(=C(c2ccc(N(CC)CC)cc2)c2ccc(N(CC)CC)cc2)c2ccccc21
inactive: [2] | [5] | [16]
active: [1] 1.54 µM and 976 nM | [3] 4.2 µM and 3.11 µM | [4] 5.89 µM and 2.3 µM | [6] 4.84 µM and 4.54 µM | [7] 1.09 µM and 1.31 µM | [8] 5.1 µM and 5.25 µM | [9] 371 nM and 1.07 µM | [10] 5.3 µM and 5.29 µM | [11] 1.03 µM and 1.42 µM | [12] 149 nM and 1.21 µM | [13] 3.87 µM and 3.2 µM | [14] 5.39 µM and 2.81 µM | [15] 1.15 µM and 1.3 µM | [17] 2.89 µM and 2.29 µM | [18] 180 nM and 151 nM | [19] 1.37 µM and 1.28 µM

OCC(O)CC(F)(F)C(F)(F)C(F)(F)C(F)(F)F (stereo unspecified)
inactive: [1] | [2] | [3] | [4] | [5] | [6] | [7] | [8] | [9] | [10] | [11] | [12] | [13] | [14] | [15] | [16] | [17] | [18] | [19]

CCN(CC)c1ccc(C=O)cc1
inactive: [1] | [2] | [3] | [4] | [5] | [6] | [7] | [8] | [9] | [10] | [11] | [13] | [14] | [15] | [16] | [17] | [18] | [19]
active: [12] 5.46 µM

Cc1ccc(O)c(-n2nc3ccccc3n2)c1
inactive: [1] | [2] | [3] | [4] | [5] | [6] | [7] | [8] | [9] | [10] | [11] | [12] | [13] | [14] | [15] | [16] | [17] | [18] | [19]

O=S(=O)(O)CCC(F)(F)C(F)(F)C(F)(F)C(F)(F)C(F)(F)C(F)(F)C(F)(F)C(F)(F)F
inactive: [1] | [2] | [3] | [4] | [5] | [6] | [7] | [8] | [9] | [10] | [11] | [12] | [13] | [14] | [15] | [16] | [17] | [18] | [19]

FC(F)(F)C(F)(F)C(F)(F)C(F)(F)C(F)(F)C(F)(F)C(F)(F)CCI
active: [15] 2.26 µM | [18] 1.78 µM and 1.25 µM | [19] 1.47 µM
inactive: [1] | [2] | [3] | [4] | [5] | [6] | [7] | [8] | [9] | [10] | [11] | [12] | [13] | [14] | [15] | [16] | [17] | [19]

O=C=NCc1cccc(CN=C=O)c1
inactive: [1] | [2] | [3] | [4] | [5] | [6] | [7] | [8] | [9] | [10] | [11] | [12] | [13] | [14] | [15] | [16] | [17] | [18] | [19]

Reference: PubChem BioAssay (EPA / NIEHS)
